# Reference: PubChem BioAssay (EPA / NIEHS)
# Results filed as inconclusive are left out. The source made the active and inactive calls. How the source made its calls, unless noted: active means hit-call score of the fitted dose curve at least 0.9, where 1 is the maximum; inconclusive means response in the unintended direction; inactive means score below 0.9.
# What was measured:
# [1] = Tanguay_ZF_120hpf_SWIM_legacy: (Legacy) Oregon State University Tanguay Lab 120 Hour Post-fertilization zebrafish Assay for Swim Bladder Malformation (AID 2283654);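 further: swim bladder malformation in each larva scored yes or no under brightfield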
# How it was run: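 Dechorionated Tropical 5D wild-type embryos, placed singly from 6 hpf, were statically exposed at 28C to 120 hpf with 0.64% DMSO final; swim bladder malformation was scored present/absent by brightfield microscopy, gain of signal relative to DMSO controls.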
# [2] = Tanguay_ZF_120hpf_TRUN_legacy: (Legacy) Oregon State University Tanguay Lab 120 Hour Post-fertilization zebrafish Assay for Truncated Body (AID 2283655)
# How it was run: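 Binary presence/absence of truncated body is recorded at 120 hpf by brightfield, with non-mortality endpoints skipped after death. Exposure is static from 6 hpf in sealed dark plates at 28C, using dechorionated wild-type zebrafish, 0.64% DMSO.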
# [3] = Tanguay_ZF_120hpf_NC_legacy: (Legacy) Oregon State University Tanguay Lab 120 Hour Post-fertilization zebrafish Assay for Notochord and Tail Malformation (AID 2283656)
# How it was run: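 Dechorionated Tropical 5D wild-type zebrafish embryos, one per well from 6 hpf, statically exposed to 120 hpf at 28C in 0.64% DMSO final. Notochord distortion scored present/absent by brightfield; dead embryos excluded.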
# [4] = Tanguay_ZF_120hpf_TR_legacy: (Legacy) Oregon State University Tanguay Lab 120 Hour Post-fertilization zebrafish Assay for Touch Response (AID 2283667)
# How it was run: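 Tropical 5D wild-type zebrafish embryos were exposed statically in sealed, foil-covered plates at 28C until 120 hpf, with 0.64% (vol/vol) final DMSO. Touch response was scored as present or absent; embryos that died were not scored.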
# [5] = CCTE_Padilla_ZF_144hpf_TERATOSCORE: (Legacy) CCTE's 144 Hour Post-fertilization zebrafish Assay Teratoscore, Padilla Lab (AID 2283679; active means hit-call score of the fitted dose curve at least 0.9, where 1 is the maximum; inactive means score below 0.9;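 on AC50: zebrafish embryos with chorions exposed by immersion from 6-8 hpf to 5 dpf with daily renewal; teratogenicity score from eye scoring of death hatching and malformations at 144 hpf; higher score means more developmental defects relative to DMSO baseline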)
# How it was run: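 Larvae scored by eye at 144 hpf for death, hatching and malformations after a day in clean Hanks'. Before that, daily-renewed exposure at 80 uM (0.4% DMSO, 26C) from roughly 6-8 hpf through 5 dpf, 4 embryos per chemical.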
# [6] = STM_H9_OrnithineISnorm_perc: Stemina devTOX quickPredict H9 human embryonic stem cell (hESC)-based Assay for Ornithine (ORN) Metabolite Biomarker, Normalized (AID 2283712; active means hit-call score of the fitted dose curve at least 0.9, where 1 is the maximum; inactive means score below 0.9;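 further: ornithine released into spent medium during last day measured by mass spectrometry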)
# How it was run: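 H9 human embryonic stem cells kept pluripotent receive test chemical over 72 h, refreshed daily by media exchange. Media from the closing 24 h is deproteinized and analysed by UPLC-HRMS on an amide column; ornithine signal is scaled to labelled standard and vehicle.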
# [7] = STM_H9_CystineISnorm_perc: Stemina devTOX quickPredict H9 human embryonic stem cell (hESC)-based Assay for Cystine (CYSS) Metabolite Biomarker, Normalized (AID 2283713; active means hit-call score of the fitted dose curve at least 0.9, where 1 is the maximum; inactive means score below 0.9)
# How it was run: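 H9 hESC, pluripotent; compound 72h, re-dosed q24h with medium change. Last-24h medium → 40% acetonitrile deproteinization → UPLC-HRMS. CYSS area / C13-CYSS standard, then % of 0.1% DMSO median.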
# [8] = STM_H9_OrnCyssISnorm_ratio: Stemina devTOX quickPredict H9 human embryonic stem cell (hESC)-based Assay for Ornithine (ORN):Cystine (CYSS) Ratio (AID 2283714)
# How it was run: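 Undifferentiated H9 hESCs were exposed to compound for 72h with media and chemical replaced every 24h. Final 24-h conditioned media were deproteinized and analysed by UPLC-HRMS. ORN and CYSS peak areas were normalized to C13 internal standards and the ratio taken versus 0.1% DMSO.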
# [9] = CEETOX_H295R_MTT_cell_viability: Viability Assessment in the CeeTox HT-H295R MTT Assay (AID 2283718; active means hit-call score of the fitted dose curve at least 0.9, where 1 is the maximum; inactive means score below 0.9)
# How it was run: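 H295R cells prestimulated 48 h with 10 uM forskolin, then exposed 48 h to test chemical (0.1% DMSO final). Viability by MTT (0.5 mg/ml, 4 h, 37 C), absorbance 570/650 nm; percent change versus DMSO, bidirectional fit.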
# [10] = Tanguay_ZF_120hpf_ActivityScore_legacy: (Legacy) Oregon State University Tanguay Lab 120 Hour Post-fertilization zebrafish Assay Score for Activity (AID 2283742)
# How it was run: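 Tropical 5D wild-type zebrafish embryos, dechorionated with pronase at 4 hpf, were exposed singly from 6 hpf to 120 hpf statically at 28C in 0.64% DMSO. Malformations and mortality were scored as binary by brightfield, with the activity score combining 18 morphology components.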
# [11] = test system: Thyroperoxidase (TPO), gene 54314; experiment: CCTE_Simmons_AUR_rTPO: CCTE's Amplex UltraRed Assay for Thyroperoxidase (TPO) Inhibition, Simmons Lab (AID 2283662);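 on AC50: potency for loss of signal meaning inhibition of peroxidase activity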
# How it was run: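 Rat thyroid microsomes (5 ug protein) with 25 uM Amplex UltraRed and 300 uM H2O2 in 200 mM phosphate buffer, 30 min at 37C in dark; fluorescence 544/590 nm. Eight concentrations, 5 nM–87.5 uM final, 0.5% DMSO, triplicate biological replicates.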
# [12] = CCTE_Simmons_CellTiterGLO_HEK293T: Viability Assessment in CCTE's Assays for Thyroperoxidase (TPO) Inhibition, Simmons Lab (AID 2283665);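 on AC50: cells exposed to compound for 24 h before readout; actives reduce ATP signal below DMSO vehicle meaning cytotoxicity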
# How it was run: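 HEK293T, 10 000 cells/well, DMEM + 1% FBS; 8-pt titration 5 nM–87.5 uM [final], 0.5% DMSO; 24 hr, 37C, 5% CO2; CellTiter-Glo luminescence; n=3 biological replicates.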
# [13] = read-out: solute carrier (SLC10A1), SLC10A1 (gene 6554); experiment: LTEA_HepaRG_SLC10A1: Life Technologies and Expression Analysis (LTEA) Assay for solute carrier (SLC10A1) using HepaRG (AID 2283657; active means hit-call score of the fitted dose curve at least 0.9, where 1 is the maximum; inactive means score below 0.9); settings: mRNA level, 48 h; actives raise or lower the signal
# How it was run: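 Differentiated HepaRG cells were plated 48 h, then exposed in serum-free induction medium for 48 h to 8 concentrations (top 100 uM, half-log steps, 0.5% DMSO). SLC10A1 mRNA was quantified by qRT-PCR normalized to ACTB, GAPDH, POLR2A; bidirectional fit versus DMSO.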
# [14] = read-out: matrix metalloproteinase-1 (MMP1), MMP1 (gene 4312); experiment: LTEA_HepaRG_MMP1: Life Technologies and Expression Analysis (LTEA) Assay for matrix metalloproteinase-1 (MMP1) using HepaRG (AID 2283658; active means hit-call score of the fitted dose curve at least 0.9, where 1 is the maximum; inactive means score below 0.9); settings: mRNA level, 48 h; actives raise or lower the signal
# How it was run: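 qRT-PCR (TaqMan, Fluidigm arrays) of MMP1 transcript, normalized against three housekeeping genes and fitted in both directions relative to 0.5% DMSO vehicle. Human HepaRG cultures received duplicate 48 h exposures across 8 points, highest 100 uM with half-log steps.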
# [15] = read-out: Cytochrome P450 (CYP24A1_1), CYP24A1 (gene 1591); experiment: LTEA_HepaRG_CYP24A1_1: Life Technologies and Expression Analysis (LTEA) Assay for Cytochrome P450 (CYP24A1_1) using HepaRG (AID 2283671; active means hit-call score of the fitted dose curve at least 0.9, where 1 is the maximum; inactive means score below 0.9); settings: mRNA level, 48 h; actives raise or lower the signal
# How it was run: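 HepaRG, 48 h exposure, 8-pt half-log series from 100 uM in 0.5% DMSO, duplicates. Readout: TaqMan qRT-PCR of CYP24A1 mRNA, housekeeping-normalized (ACTB/GAPDH/POLR2A). Bidirectional curve fit vs DMSO baseline.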
# [16] = test system: Thyroperoxidase (TPO), gene 445522; experiment: CCTE_Simmons_GUA_TPO: CCTE's Guaiacol Assay for Thyroperoxidase (TPO) Inhibition, Simmons Lab (AID 2283750)
# How it was run: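 Porcine thyroid microsomes (25 ug) in 200mM potassium phosphate, preincubated 30 s at 37C with compound (8 concentrations, 5 nM–87.5 uM) and 35mM guaiacol; 1mM H2O2 starts reaction. Absorbance change at 450nm over first 80 s; loss of signal versus DMSO, three replicates.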
smiles,measurement,setting,value
COc1cccc(-c2ccc(/C=C\CN3CCCCCC3)cc2Cl)c1,outcome,[1],inactive
same,outcome,[2],inactive
same,outcome,[3],inactive
same,outcome,[4],inactive
same,AC50,[5],2.73 µM (active)
same,AC50,[6],3.59 µM (active)
same,AC50,[7],4.11 µM (active)
same,AC50,[8],3.97 µM (active)
same,outcome,[9],inactive
same,AC50,[10],41.8 µM (active)
CCCN(C1CCN(C(=O)C2CCNCC2)CC1)[C@@H]1CCc2ccc(OC)cc2C1,outcome,[1],inactive
same,outcome,[2],inactive
same,outcome,[3],inactive
same,outcome,[11],inactive
same,AC50,[12],18.2 µM (active)
same,outcome,[4],inactive
same,outcome,[5],inactive
same,outcome,[10],inactive
Cn1c(=O)cc(Oc2ccc(F)cc2F)c2cnc(NCC(C)(C)O)nc21,outcome,[1],inactive
same,outcome,[2],inactive
same,outcome,[3],inactive
same,outcome,[4],inactive
same,outcome,[5],inactive
same,outcome,[6],inactive
same,outcome,[7],inactive
same,outcome,[8],inactive
same,outcome,[9],inactive
same,outcome,[10],inactive
C=CC(=C)CCC=C(C)C,outcome,[1],inactive
same,outcome,[2],inactive
same,outcome,[3],inactive
same,outcome,[13],inactive
same,outcome,[14],inactive
same,outcome,[11],inactive
same,outcome,[12],inactive
same,outcome,[4],inactive
same,outcome,[15],inactive
same,outcome,[10],inactive
CC[C@H]1OC(=O)[C@H](C)[C@@H](O[C@H]2C[C@@](C)(OC)[C@@H](O)[C@H](C)O2)[C@H](C)[C@@H](O[C@@H]2O[C@H](C)C[C@H](N(C)C)[C@H]2O)[C@](C)(O)C[C@@H](C)C(=O)[C@H](C)[C@@H](O)[C@]1(C)O,outcome,[2],inactive
same,outcome,[3],inactive
same,outcome,[10],inactive
O=C(O)c1cc(N=Nc2ccc(S(=O)(=O)Nc3ccccn3)cc2)ccc1O,outcome,[1],inactive
same,outcome,[2],inactive
same,outcome,[3],inactive
same,outcome,[10],inactive
Cc1ccc(N)cc1O,outcome,[1],inactive
same,outcome,[3],inactive
same,AC50,[11],1.18 µM (active)
same,outcome,[12],inactive
same,outcome,[4],inactive
same,outcome,[5],inactive
same,outcome,[9],inactive
same,outcome,[10],inactive
same,AC50,[16],3.61 µM (active)
C1N2CN3CN1CN(C2)C3,outcome,[1],inactive
same,outcome,[3],inactive
same,outcome,[4],inactive
same,outcome,[10],inactive
O=c1[nH]c2ccc(S(=O)CCN3CCC(Cc4ccc(F)cc4)CC3)cc2o1 (stereo not given),outcome,[2],inactive
same,outcome,[6],inactive
same,AC50,[7],3.91 µM (active)
same,AC50,[8],5 µM (active)
same,outcome,[9],inactive
same,outcome,[10],inactive
CN(C)c1ccc(Cc2ccc(N(C)C)cc2)cc1,outcome,[1],inactive
same,outcome,[2],inactive
same,AC50,[11],12 µM (active)
same,AC50,[12],22.3 µM (active)
same,outcome,[4],inactive
same,AC50,[5],25.2 µM (active)
same,outcome,[9],inactive
same,outcome,[10],inactive
Cc1c(-c2cccnc2)c2ccccc2n1CCCCC(=O)O,outcome,[1],inactive
same,outcome,[2],inactive
same,AC50,[5],58.5 µM (active)
same,outcome,[9],inactive
same,outcome,[10],inactive
CC(C)(O)c1coc(S(=O)(=O)NC(=O)Nc2c3c(cc4c2CCC4)CCC3)c1,outcome,[1],inactive
same,outcome,[2],inactive
same,AC50,[11],7.6 µM (active)
same,AC50,[12],22.4 µM (active)
same,outcome,[4],inactive
same,outcome,[9],inactive
same,outcome,[10],inactive
CC(C)=CCC/C(C)=C\CO,outcome,[2],inactive
same,outcome,[3],inactive
same,AC50,[11],8.64 µM (active)
same,outcome,[12],inactive
same,outcome,[4],inactive
same,outcome,[9],inactive
same,outcome,[10],inactive
Nc1cccc(N)c1,outcome,[1],inactive
same,outcome,[2],inactive
same,AC50,[11],5.02 µM (active)
same,outcome,[12],inactive
same,outcome,[4],inactive
same,outcome,[10],inactive
COCCOc1cc2cc(C(=O)NC3CCN(C(C)C)CC3)n(CC(=O)Nc3ccc(Cl)cn3)c2cn1,outcome,[1],inactive
same,outcome,[2],inactive
same,outcome,[4],inactive
same,outcome,[10],inactive
O=C(O)c1cccc(Oc2ccccc2)c1,outcome,[1],inactive
same,outcome,[2],inactive
same,outcome,[13],inactive
same,outcome,[14],inactive
same,outcome,[15],inactive
same,AC50,[5],65.2 µM (active)
same,outcome,[10],inactive
CCN(C(=O)c1cc(C)cc(OC[C@H](C)Nc2ccncc2)c1)C(C)C,outcome,[2],inactive
same,outcome,[3],inactive
same,outcome,[4],inactive
same,outcome,[6],inactive
same,AC50,[7],7 µM (active)
same,AC50,[8],7 µM (active)
same,outcome,[10],inactive
